{"source": "paper PMC4931317", "molecular_target": "U3 small nucleolar RNA-associated protein 4 (UniProt Q06679)", "sequence (Q06679 whole entry)": "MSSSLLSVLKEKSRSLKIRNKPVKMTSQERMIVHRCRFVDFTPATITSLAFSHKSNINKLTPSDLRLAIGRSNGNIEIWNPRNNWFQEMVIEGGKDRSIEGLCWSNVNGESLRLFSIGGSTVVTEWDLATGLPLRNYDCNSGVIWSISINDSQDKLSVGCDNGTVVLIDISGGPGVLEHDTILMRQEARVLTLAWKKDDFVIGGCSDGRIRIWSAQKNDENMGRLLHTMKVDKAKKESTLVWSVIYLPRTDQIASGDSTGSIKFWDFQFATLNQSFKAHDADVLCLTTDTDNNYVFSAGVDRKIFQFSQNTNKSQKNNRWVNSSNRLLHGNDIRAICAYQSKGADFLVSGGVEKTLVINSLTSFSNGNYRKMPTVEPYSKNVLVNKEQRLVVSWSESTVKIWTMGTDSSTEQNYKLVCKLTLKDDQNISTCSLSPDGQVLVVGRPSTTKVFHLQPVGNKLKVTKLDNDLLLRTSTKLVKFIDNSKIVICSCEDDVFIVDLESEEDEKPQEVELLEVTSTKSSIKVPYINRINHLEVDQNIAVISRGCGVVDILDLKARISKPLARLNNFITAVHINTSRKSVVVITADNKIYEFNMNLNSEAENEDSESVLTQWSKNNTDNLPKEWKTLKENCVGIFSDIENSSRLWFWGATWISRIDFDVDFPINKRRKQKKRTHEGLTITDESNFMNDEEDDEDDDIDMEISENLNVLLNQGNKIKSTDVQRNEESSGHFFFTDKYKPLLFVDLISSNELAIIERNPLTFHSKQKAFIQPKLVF", "assay": "cross-link between two proteins"}
{"substance": "U3 small nucleolar RNA-associated protein 8, P53276", "values": [{"measurement": "listed as a hit", "result": "yes"}]}
